As usually defined, the AC50 is the concentration giving half of the maximal activity seen.

Results filed as inconclusive are left out. The source made the active and inactive calls. Rule for the calls: active = hit-call score of the fitted dose curve at least 0.9, where 1 is the maximum; inconclusive = response in the unintended direction; inactive = score below 0.9.

Chain of GAL4 Transcription Factor (Internal Marker), GAL4 (gene 855828) (P04386 whole entry, looked up, the tested form may be a part): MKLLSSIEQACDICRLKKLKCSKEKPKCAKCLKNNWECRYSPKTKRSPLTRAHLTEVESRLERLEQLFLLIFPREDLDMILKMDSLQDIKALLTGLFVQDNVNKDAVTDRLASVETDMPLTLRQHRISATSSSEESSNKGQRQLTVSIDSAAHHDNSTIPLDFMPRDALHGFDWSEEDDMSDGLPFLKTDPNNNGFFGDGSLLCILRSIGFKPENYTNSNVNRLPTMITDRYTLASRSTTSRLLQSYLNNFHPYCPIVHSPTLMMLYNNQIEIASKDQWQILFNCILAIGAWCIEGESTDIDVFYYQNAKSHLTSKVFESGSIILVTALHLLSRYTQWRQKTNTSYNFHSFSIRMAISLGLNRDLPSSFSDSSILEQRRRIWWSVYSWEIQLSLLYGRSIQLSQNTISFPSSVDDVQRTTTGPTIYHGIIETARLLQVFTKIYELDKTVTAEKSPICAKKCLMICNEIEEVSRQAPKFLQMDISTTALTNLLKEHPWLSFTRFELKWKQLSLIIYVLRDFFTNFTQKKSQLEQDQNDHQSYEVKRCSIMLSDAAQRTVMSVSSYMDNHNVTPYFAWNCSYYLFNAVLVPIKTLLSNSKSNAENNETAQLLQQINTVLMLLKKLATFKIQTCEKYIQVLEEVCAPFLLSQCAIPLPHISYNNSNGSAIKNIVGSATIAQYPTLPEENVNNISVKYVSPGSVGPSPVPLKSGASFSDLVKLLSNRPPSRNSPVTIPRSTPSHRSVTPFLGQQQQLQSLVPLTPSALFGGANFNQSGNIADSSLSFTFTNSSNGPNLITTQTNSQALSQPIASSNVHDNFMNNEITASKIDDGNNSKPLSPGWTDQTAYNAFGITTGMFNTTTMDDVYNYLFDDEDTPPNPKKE

The test system of one assay is turtle Estrogen Receptor (ESR1), gene 101933533. The assay can be described thus: ATG_trERa_XSP1: Attagene TRANS-FACTORIAL Multi-Species (XSP1) HepG2 Assay for turtle Estrogen Receptor (ESR1) (AID 2283781). In short, it runs like this:
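Transactivation measured 24 h post-dose as reporter mRNA (RT-PCR, fluorescent capillary electrophoresis) from an NR-Gal4 turtle ER construct in HepG2. Medium included 3 nM 6-alpha-fluorotestosterone; increase over DMSO fitted.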
Take `Cc1c(COC(=O)[C@@H]2[C@H](/C=C(\Cl)C(F)(F)F)C2(C)C)cccc1-c1ccccc1`: the AC50 is 19.8 µM (active).
For the molecule `CCN(CC)C(=O)C(C)Oc1cccc2ccccc12` (stereo unspecified), the concentration at half-maximal activity (AC50) was 5.99 µM (active).
Same read-out and setting: next, `CC1(C)CCC(=Cc2ccc(Cl)cc2)C1(O)Cn1cncn1` (stereo unspecified): 5.79 µM (active).
Turning to `CSC(=O)c1c(C(F)F)nc(C(F)(F)F)c(C(=O)SC)c1CC(C)C`, the molecule was called inactive.
On to `CC(C)NC(=O)N1CC(=O)N(c2cc(Cl)cc(Cl)c2)C1=O`, for which the AC50 was 41.4 µM (active).
As to `CC1(C)C(C=C(Cl)Cl)C1C(=O)OC(C#N)c1cccc(Oc2ccccc2)c1` (stereo unspecified), the molecule was called inactive.
As to `COP(=S)(OC)Oc1ccc([N+](=O)[O-])c(C)c1`, the AC50 is 50.1 µM (active).

Tested on in a further assay: not listed separately
The assay can be described thus: ACEA_ER_AUC_viability: ACEA Biosciences xCELLigence Real-Time Cell Analysis on Estrogen Receptor Agonism for Viability (AID 2283782).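 Note: hit means loss of impedance signal meaning reduced cell growth or viability.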 In short, it runs like this:
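Viability endpoint: reduced impedance area under the curve relative to DMSO, recorded by real-time electrode sensing over ~80 h of continuous exposure. Duplicate plates of T47D in hormone-depleted medium; eight concentrations, 1:4 dilutions, 100 uM maximum.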
As to `Cc1c(COC(=O)[C@@H]2[C@H](/C=C(\Cl)C(F)(F)F)C2(C)C)cccc1-c1ccccc1`, the outcome was inactive.
Regarding `COc1cc(Cl)c(OC)cc1Cl`, the call was inactive.
As for `Cc1ccc(N=CN(C)C=Nc2ccc(C)cc2C)c(C)c1`, the half-maximal activity concentration (AC50) was 50 µM (active).
In the case of `CCN(CC)c1nc(C)cc(OP(=S)(OC)OC)n1`, the molecule was called inactive.
The same measure, in the same setting: under `O=P(O)(O)CCCl` stands “inactive”.
`CSC(=O)c1c(C(F)F)nc(C(F)(F)F)c(C(=O)SC)c1CC(C)C`: the AC50 was 81.2 µM (active).
For the molecule `CC(C)NC(=O)N1CC(=O)N(c2cc(Cl)cc(Cl)c2)C1=O`, the result was inactive.
Consider `Nc1c(Cl)c(Cl)nc(C(=O)O)c1Cl`, for which the molecule was classed as inactive.
Still for that read-out and setting: under `CNC(=O)N(C)c1nnc(C(C)(C)C)s1` stands “inactive”; under `CCCC(=NOCC)C1=C(O)CC(CC(C)SCC)CC1=O` (stereo unspecified), “inactive”; under `Nc1cnn(-c2ccccc2)c(=O)c1Cl`, “inactive”.
Same read-out and setting: under `CC(C)N1C(=O)c2ccccc2NS1(=O)=O` stands “inactive”.
Turning to `OC(c1ccc(Cl)cc1)(c1ccc(Cl)cc1)C(Cl)(Cl)Cl`, the AC50 is 26.4 µM (active).
Take `CCSC(=O)N1CCCCCC1`: the molecule was classed as inactive.
Same read-out and setting: next, `COP(=S)(OC)Oc1ccc([N+](=O)[O-])c(C)c1`: “inactive”; `CC(C)Oc1cccc(NC(=O)c2ccccc2C(F)(F)F)c1`: “inactive”.
For the molecule `CC1(C)C(C(=O)OC(C#N)c2cccc(Oc3ccccc3)c2)C1(C)C` (stereo unspecified), the AC50 was 89.4 µM (active).
With `CC(C)=CC1C(C(=O)OCc2coc(Cc3ccccc3)c2)C1(C)C` (stereo unspecified), the AC50 was 84 µM (active).

In the next assay the target is Estrogen receptor beta (Homo sapiens) (UniProt Q92731). The assay can be described thus: ATG_hERb_XSP1: Attagene TRANS-FACTORIAL Multi-Species (XSP1) HepG2 Assay for human Estrogen Receptor (ESR2) (AID 2283788). In short, it runs like this: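 HepG2 cells transiently transfected with multiplexed GAL4-UAS reporter units carrying chimeric human ERβ-Gal4; 24 h compound exposure with 3 nM 6-alpha-fluorotestosterone present. Reporter mRNA quantified by RT-PCR, FAM labelling and capillary electrophoresis; gain-of-signal fitted versus DMSO.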
Chain of Estrogen receptor beta (Homo sapiens) (Q92731 whole entry, looked up, the tested form may be a part): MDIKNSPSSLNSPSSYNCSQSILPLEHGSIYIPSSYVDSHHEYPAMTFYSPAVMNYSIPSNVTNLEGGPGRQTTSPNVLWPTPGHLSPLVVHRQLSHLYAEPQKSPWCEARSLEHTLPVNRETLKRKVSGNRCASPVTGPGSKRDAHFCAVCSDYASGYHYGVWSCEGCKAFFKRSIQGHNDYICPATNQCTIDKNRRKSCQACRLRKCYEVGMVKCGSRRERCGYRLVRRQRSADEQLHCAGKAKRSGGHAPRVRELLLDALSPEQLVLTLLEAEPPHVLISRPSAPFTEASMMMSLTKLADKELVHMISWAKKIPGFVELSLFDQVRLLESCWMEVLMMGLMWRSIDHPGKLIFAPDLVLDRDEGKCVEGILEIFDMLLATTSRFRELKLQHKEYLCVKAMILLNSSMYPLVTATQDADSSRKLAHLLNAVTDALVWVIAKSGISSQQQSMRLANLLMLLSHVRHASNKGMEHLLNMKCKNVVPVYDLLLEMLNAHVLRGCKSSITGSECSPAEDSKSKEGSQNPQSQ
As for `Cc1c(COC(=O)[C@@H]2[C@H](/C=C(\Cl)C(F)(F)F)C2(C)C)cccc1-c1ccccc1`, the concentration at half-maximal activity (AC50) is 100 µM (active).
With `CCN(CC)C(=O)C(C)Oc1cccc2ccccc12` (stereo unspecified), the AC50 is 100 µM (active).
The same measure, in the same setting: under `CC1(C)CCC(=Cc2ccc(Cl)cc2)C1(O)Cn1cncn1` (stereo unspecified) stands 46.6 µM (active).
Same read-out and setting: under `CC1(C)C(C=C(Cl)Cl)C1C(=O)OC(C#N)c1cccc(Oc2ccccc2)c1` (stereo unspecified) stands 66.8 µM (active); under `COP(=S)(OC)Oc1ccc([N+](=O)[O-])c(C)c1`, 64 µM (active).

Another assay concerns the target GAL4 Transcription Factor (Internal Marker), GAL4 (gene 855828) (UniProt P04386). The assay can be described thus: ATG_GAL4_XSP1: Attagene TRANS-FACTORIAL Multi-Species (XSP1) HepG2 Assay for GAL4 Transcription Factor (Internal Marker) (AID 2283789). In short, it runs like this: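 This background-control endpoint measures GAL4-driven reporter mRNA via RT-PCR and capillary electrophoresis of labelled fragments. Transiently transfected HepG2 cells were treated 24 h, with 3 nM 6-alpha-fluorotestosterone included, and gain-of-signal was fitted against DMSO.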
With `CC(C)NC(=O)N1CC(=O)N(c2cc(Cl)cc(Cl)c2)C1=O`, the molecule was called inactive.
Turning to `CC1(C)C(C=C(Cl)Cl)C1C(=O)OC(C#N)c1cccc(Oc2ccccc2)c1` (stereo unspecified), the result was inactive.
As for `COP(=S)(OC)Oc1ccc([N+](=O)[O-])c(C)c1`, the molecule was classed as inactive.

Tested on in a further assay: not listed separately
In words: ATG_M_06_XSP1: Attagene TRANS-FACTORIAL Multi-Species (XSP1) HepG2 Assay for M06 Transcription Factor (Internal Marker) (AID 2283790). In short, it runs like this: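 This background-control readout tracks M06 reporter mRNA, measured by RT-PCR and capillary electrophoresis. HepG2 cells transiently carrying the GAL4-UAS reporter panel were dosed for 24 h with 3 nM 6-alpha-fluorotestosterone added for partial AR stimulation; increases were scored relative to DMSO.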
Turning to `Cc1c(COC(=O)[C@@H]2[C@H](/C=C(\Cl)C(F)(F)F)C2(C)C)cccc1-c1ccccc1`, the molecule was classed as inactive.
Same read-out and setting: next, `CCN(CC)C(=O)C(C)Oc1cccc2ccccc12` (stereo unspecified): “inactive”; `CC1(C)CCC(=Cc2ccc(Cl)cc2)C1(O)Cn1cncn1` (stereo unspecified): “inactive”.
The same measure, in the same setting: next, `COP(=S)(OC)Oc1ccc([N+](=O)[O-])c(C)c1`: “inactive”.

Tested on in a further assay: not listed separately
The assay can be described thus: ATG_M_61_XSP1: Attagene TRANS-FACTORIAL Multi-Species (XSP1) HepG2 Assay for M61 Transcription Factor (Internal Marker) (AID 2283797). In short, it runs like this:
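Background-control readout: reporter transcripts measured by RT-PCR and capillary electrophoresis 24 h after dosing transiently transfected HepG2 multi-reporter cells, with 3 nM 6-alpha-fluorotestosterone present. Fitted in the positive direction relative to DMSO.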
On to `Cc1c(COC(=O)[C@@H]2[C@H](/C=C(\Cl)C(F)(F)F)C2(C)C)cccc1-c1ccccc1`, for which the result was inactive.
Same read-out and setting: under `CCN(CC)C(=O)C(C)Oc1cccc2ccccc12` (stereo unspecified) stands “inactive”; under `CC1(C)CCC(=Cc2ccc(Cl)cc2)C1(O)Cn1cncn1` (stereo unspecified), “inactive”; under `COP(=S)(OC)Oc1ccc([N+](=O)[O-])c(C)c1`, “inactive”.

Source of the values: PubChem BioAssay (EPA / NIEHS).
